Shown are actives, neighbours in structure and some others; about 21% of the full set was active somewhere.
ClpP mod = qHTS Assay for Activators of ClpP; ATP-dependent Clp protease proteolytic subunit (Bacillus subtilis (strain 168)), P80244; purified B. subtilis ClpP, FRET peptide cleavage, 20 min; Potency, µM (top dose mostly 57.5 µM), for inactives: top-dose activity change, negative = active; 340,000 compounds, 1.9% hits; AID 651965, 2013; active means well fitted falling curve with a large enough effect; inconclusive means small, poorly fitted or top-dose-only effect; inactive means no such curve, though single readings can be large or run the other way; further: potency means the concentration at half of the fitted maximal effect; the source files actives as falling curves though it sought activators and does not explain the sign; nearly all actives have a fitted effect of over 65% in size
Target sequence (P80244 whole entry, looked up): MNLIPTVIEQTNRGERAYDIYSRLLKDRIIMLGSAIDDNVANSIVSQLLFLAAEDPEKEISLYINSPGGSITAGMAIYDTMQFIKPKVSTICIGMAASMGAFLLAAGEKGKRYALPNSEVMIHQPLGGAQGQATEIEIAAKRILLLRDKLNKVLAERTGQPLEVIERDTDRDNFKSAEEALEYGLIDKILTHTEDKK
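ClpP 10 microg/mL final, pH 8 Tris/KCl buffer with BSA, glycerol, Tween-20; compound pinned in; FRET-FV substrate; RT 20 min; Ex320/Em430; ΔFRET vs ADEP 5.8 microM, DMSO, no enzyme.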
IL-1B inflam inh = qHTS for Inhibitors of Inflammasome Signaling: IL-1-beta AlphaLISA Primary Screen. THP-1 LPS/ATP IL-1B secretion, AlphaLISA, 16 h; active compounds read low. 360,000 compounds, 4.7% hits. activity change, % at 57.5 µM; in the data active means activity change below about -50%; inconclusive means mostly about -30% to -49%; further: on the % scale 0 is the no-effect control and ±100 the full control effect
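THP-1 cells pretreated 1 hr with compounds (up to 57.5 uM final), then stimulated with LPS (250 ng/mL final) plus ATP (1.25 mM final); secreted IL-1B measured by AlphaLISA after 16 hr, decreased signal indicating inhibition.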
DT40 TDP1 no CPT = qHTS for Inhibitors of human tyrosyl-DNA phosphodiesterase 1 (TDP1): qHTS in cells in absence of CPT; DT40 Tdp1-/- hTDP1 cells, no CPT, ATP luminescence, 48 h; Potency, µM (highest dose often 46.2 µM), for inactives: at the highest dose activity change, negative = growth inhibition, usual class: inhibitors; 420,000 compounds, 15% hits; AID 686978, 2013; further: potency means the concentration at half of the fitted maximal effect; on the % scale 0 is the no-effect control and ±100 the full control effect; nearly all actives have a fitted effect of over 55% in size
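Camptothecin absent (DMSO only). Human TDP1-complemented DT40 knockout cells, 400 cells/well, 37 °C for minimum 48 hr; ATP measured via CellTiter-Glo, 30 min dark incubation, luminescence.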
D3 ag = qHTS of D3 Dopamine Receptor Agonist: qHTS. AID 652048, 2013. 410,000 compounds, 0.58% hits. D(3) dopamine receptor (Homo sapiens), P35462. max activation, %. D3R DiscoveRx beta-arrestin cells, luminescence, 90 min; in the data active means max activation above about 30%; further: 0% is about no effect
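Cells at 1500/well, incubated overnight, then treated with pinned compounds (dopamine as control) for 90 min at 37 degrees C. DiscoveRx reagent added for 30 - 60 minutes at room temperature; luminescence read.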
TDP1 cell CPT = qHTS for Inhibitors of human tyrosyl-DNA phosphodiesterase 1 (TDP1): qHTS in cells in presence of CPT; 420,000 compounds, 12% hits; chicken DT40 Tdp1-/-;hTDP1 cells + 20 nM CPT, ATP luminescence, 48 h; Potency, µM (doses to about 46.2 µM), for the others: at the highest dose activity change, negative = growth inhibition, usual class: inhibitors; AID 686979, 2013; further: potency means the concentration at half of the fitted maximal effect; on the % scale 0 is the no-effect control and ±100 the full control effect; nearly all actives have a fitted effect of over 55% in size
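Cell growth measured by CellTiter-Glo luminescence after a minimum 48 h, 37 C compound exposure with 20 nM CPT in Tdp1-knockout DT40 cells stably expressing hTDP1, seeded 400/well; qHTS titration format.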
D3 antag = qHTS of D3 Dopamine Receptor Antagonist: qHTS | D(3) dopamine receptor (Homo sapiens), P35462 | 360,000 compounds, 2.5% hits | D3R cells, DiscoveRx beta-arrestin luminescence, antagonist mode; active compounds read low | max response, negative = inhibition, %; in the data active means max response below about -50%; inconclusive means no clear call, values can overlap the other calls; further: on the % scale 0 is the no-effect control and ±100 the full control effect
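Cells plated overnight at 1500 cells/well, then exposed to library compounds with dopamine controls for 90 minutes at 37 degrees C. DiscoveRx reagent added for 30–60 minutes at room temperature; luminescence read, quantitative HTS format.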
Starred values were filed as active, the others as inactive; ? = inconclusive; . = no result shown. Unless noted, the call rests on the fitted dose curve; in most records, active means well fitted inhibition curve with a large enough effect; inconclusive means small, poorly fitted or top-dose-only effect; inactive means flat fitted curve, though single readings scatter.

SMILES | ClpP mod | IL-1B inflam inh | DT40 TDP1 no CPT | D3 ag | TDP1 cell CPT | D3 antag
COc1ccc(NS(=O)(=O)c2cccc(C(=O)N3CCN(S(=O)(=O)c4ccccc4)CC3)c2)cc1 | 0% | 0 | ? | -10 | ? | 5
CCn1c(SCC(=O)Nc2nc(-c3ccc(C)cc3)cs2)nnc1-c1ccccc1 | 2% | -55* | 18µM* | -4 | ? | -22
O=C(NCc1ccccc1)c1ccc(OC2CSC2)cc1 | 0% | -12 | -10% | 3 | -5% | -13
Cc1nnc(Cl)c2nn(-c3ccccc3F)c(C)c12 | 28µM* | 8 | -7% | 10 | -5% | 15
Cc1ccc(S(=O)(=O)N(C)C)cc1NC(=S)N(C)C1CCN(C)CC1 | -1% | 14 | 21% | -1 | 4% | 4
COc1cc(C=O)ccc1OC(=O)N1CCOCC1 | -5% | 7 | 15% | 2 | -1% | 14
CC(C)CCn1c(=O)c2ccccc2n2c(CN(C)Cc3ccccc3)nnc12 | 0% | -23 | 16µM* | -4 | 23µM* | 20
Cc1cc(Cl)ccc1OC(C)C(=O)Nc1ccccc1N1CCOCC1 (stereo not drawn) | -1% | -58* | ? | 3 | ? | 4
Cc1cc(=O)oc2c(C)c(OCC(=O)N3CCN(c4ccc(F)cc4)CC3)ccc12 | . | 27 | 23µM* | 14 | 23µM* | 16
COc1cccc(CNC(=O)CN2C(=O)CSc3ccc(S(=O)(=O)N4CCOCC4)cc32)c1 | -2% | -7 | 27% | 6 | -1% | 1
CN(CC(=O)Nc1ccccc1C(F)(F)F)C(=O)C1CC1 | -1% | -2 | 11% | 3 | -5% | 1
COc1ccc(CN2CCC(Cc3ccccc3)CC2)c(C)c1C | . | -78* | ? | -22 | ? | -19
O=C(NC1CCCc2c1cnn2-c1cc(F)cc(F)c1)c1ccc[n+]([O-])c1 (stereo not drawn) | 1% | 8 | -4% | 20 | -3% | 3
O=C(Nc1ccc(Cl)cc1F)c1cc(S(=O)(=O)NC2CCCCCC2)ccc1F | 6% | . | ? | 0 | 21µM* | .
CN1c2ccccc2C(C)(C)[C@]12C=Cc1cc(O)ccc1O2 | -5% | 37 | 7.3µM* | 6 | 2.6µM* | -3
CC1C(=O)C(C)C(c2cc(Br)ccc2O)NC1c1cc(Br)ccc1O (stereo not drawn) | . | -97* | ? | 5 | -26% | ?
COCc1c(C(=O)N2CCN(Cc3ccc4c(c3)OCO4)CC2)oc2ccccc12 | 1% | -3 | ? | -8 | ? | 0
O=C(CN1CCN(c2ccc(C(F)(F)F)cn2)CC1)Nc1ccc2c(c1)OCO2 | 0% | 8 | ? | -15 | -26% | -2
COC(=O)c1ccc2c(=O)n(CCCCCC(=O)NCCc3ccccc3)c(=O)[nH]c2c1 | 1% | . | 18µM* | -14 | ? | .
Cc1cc(C(=O)COC(=O)c2ccc3c(c2)OCO3)c(C)n1CC1CCCO1 (stereo not drawn) | . | 14 | -14% | 2 | 9% | 12
CCNc1ncc2nc(-c3ccc(Cl)cc3)c(=O)n(C)c2n1 | . | . | 0% | . | -3% | .
COC(=O)[C@H](Cc1ccccc1)NC(=O)C1CCN(C(=O)[C@H](C)NS(=O)(=O)c2ccc(C)cc2)CC1 | 1% | -50* | 7% | -1 | -8% | 2
